Records with an inconclusive call do not appear. The source made the active and inactive calls. Unless noted, the call rests on the fitted dose curve; in most records, active means well fitted curve in the direction sought with a large enough effect; inconclusive means small, poorly fitted or top-dose-only effect, or another doubt; inactive means no such curve, though single readings can be large; an effect the other way counts as inactive or inconclusive.
Experiments:
[1] = biological target: Glucocorticoid receptor (Homo sapiens) (UniProt P04150); test: qHTS assay for small molecule antagonists of glucocorticoid receptor signaling (AID 588533; active means well fitted inhibition curve with a large enough effect in the signal ratio, with a control signal flat, not every such curve was filed as active; the % refers to the signal ratio;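 further: cells stimulated with 2 nM dexamethasone as agonist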; further: potency means the concentration at half of the fitted maximal effect)
How it was run: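 Antagonist-mode qHTS: compound titrations added to GRE-bla HeLa cells, then dexamethasone 2 nM final; 18 h, 37 C. CCF4 FRET fluorescence normalized to dexamethasone and DMSO; IC50 from Hill fit.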

[2] = qHTS assay for small molecule antagonists of peroxisome proliferator-activated receptor delta signaling (AID 588535; active means well fitted inhibition curve with a large enough effect in the signal ratio, with a control signal flat, not every such curve was filed as active; the % refers to the signal ratio;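 on max response: cells co-treated with a PPAR-delta agonist as stimulator during compound exposure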); settings: HEK293T PPARd-UAS-bla, beta-lactamase FRET ratio, 18 h; 460 nm channel
How it was run: (§1)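 Antagonist-mode qHTS using GeneBLAzer PPAR-delta-UAS-bla HEK293T cells; compound exposure 18 hrs at 37 C over a titration. Ratiometric CCF4 fluorescence at 460/530 nm; concentration-response points fitted to the Hill equation.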

[3] = biological target: Peroxisome proliferator-activated receptor delta (Homo sapiens) (UniProt Q03181); test: as above
How it was run: as §1

[4] = biological target: Vitamin D3 receptor (Homo sapiens) (UniProt P11473); test: qHTS assay for small molecule antagonists of vitamin D receptor signaling (AID 588541; calls by dose curve;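 further: receptor activated by calcitriol during compound treatment; series mostly up to about 77 µM; on the % scale 0 is the no-effect control and ±100 the full control effect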)
How it was run: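 Antagonist-mode beta-lactamase reporter assay: HEK293T VDR-UAS-bla cells were exposed to titrated compound alongside 1-alpha,25-dihydroxyvitamin D3 at 3 nM final for 16 h. Values were normalized to the 50 nM agonist control and DMSO basal, with IC50 and efficacy from Hill equation fits.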

[5] = biological target: Vitamin D3 receptor (Homo sapiens) (UniProt P11473); test: qHTS assay for small molecule agonists of vitamin D receptor signaling (AID 588543; calls by dose curve;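 further: 0% = DMSO basal and 100% = reference agonist control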)
How it was run: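 VDR-UAS-bla HEK293T cells, 2000/well, 2% charcoal-stripped FBS; compound titration 16 h at 37 C; CCF4 beta-lactamase ratio read. Normalized to 50 nM 1-alpha,25-dihydroxyvitamin D3 (100%) and DMSO; Hill fit gives EC50, efficacy.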

[6] = qHTS assay for small molecule agonists of retinoid X receptor alpha signaling (AID 588544; calls by dose curve;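 on activation: 0% = DMSO basal wells and 100% = reference agonist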); settings: HEK293T RXRa-UAS-bla, beta-lactamase reporter, 18 h; 530 nm emission
[7] = biological target: Retinoic acid receptor RXR-alpha (Homo sapiens) (UniProt P19793); test: as above
[8] = qHTS assay for small molecule antagonists of retinoid X receptor alpha signaling (AID 588546; active means well fitted inhibition curve with a large enough effect in the signal ratio, with a control signal flat, not every such curve was filed as active; the % refers to the signal ratio;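 further: cells stimulated with 9-cis-retinoic acid as agonist; on the % scale 0 is the no-effect control and ±100 the full control effect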); settings: HEK293T RXRa-UAS-bla, beta-lactamase ratio, antagonist mode; measured here: W530 green channel, cytotoxicity proxy
How it was run: (§2)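 Beta-lactamase reporter inhibition, read as CCF4 fluorescence ratio (ex 405, em 460/530 nm) after 2 h at RT. HEK293T UAS-bla cells, 2500/well, were stimulated with 9-cis-RA at 500 or 100 nM final alongside test compound for 18 h at 37 C.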

[9] = biological target: Retinoic acid receptor RXR-alpha (Homo sapiens) (UniProt P19793); test: as above; settings: HEK293T RXRa-UAS-bla, beta-lactamase ratio, antagonist mode
How it was run: as §2

[10] = qHTS assay for environmental chemicals that activate the Aryl hydrocarbon Receptor (AhR) signaling pathway (AID 651777); settings: 1A2-DRE human hepatoma cells, luciferase, 24 h; activation: stronger effect = higher value; further: nearly all actives have a fitted effect of over 15% in size; further: potency means the concentration at half of the fitted maximal effect; on activation: % of control where 0% means no effect
How it was run: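 Human hepatoma 1A2-DRE cells, stably carrying a dioxin response element and CYP1A2 promoter driving luciferase, were exposed to compounds for 24 hr at 37 C and 5% CO2. Luciferase signal was then read after 30 min One-Glo at room temperature.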

[11] = biological target: Peroxisome proliferator-activated receptor alpha (Homo sapiens) (UniProt Q07869); test: qHTS assay for small molecule agonists of the peroxisome proliferator-activated receptor alpha (PPARalpha) signaling pathway (AID 651778); settings: PathHunter PPARalpha complementation, chemiluminescence, 6 h; max response: stronger effect = higher value; further: potency means the concentration at half of the fitted maximal effect; on max response: % of control where 0% means no effect
How it was run: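 Chemiluminescence from complemented enzyme reported PPARalpha activation in cells after 6 hr of compound treatment at 37 C. The detection reagent was incubated for 60 min at room temperature, and compounds were scored as agonists.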

[12] = qHTS assay for small molecule agonists of the antioxidant response element (ARE) signaling pathway measured by Nrf2-dependant transcriptional activity (AID 720636; active means well fitted curve in the direction sought with a large enough effect in the repeat runs; an effect the other way counts as inactive or inconclusive; further: % of control where 0% means no effect)
How it was run: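 ARE-luc HepG2 cells carrying an Nrf2-responsive luciferase reporter were plated in medium with 1% dialyzed FBS, left 6 hr at 37 C to attach, then exposed to compound for 16 hr. Luciferase luminescence was read after ONE-Glo addition.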

[13] = qHTS assay for small molecule agonists of the antioxidant response element (ARE) signaling pathway measured by Nrf2-dependant transcriptional activity - cell viability counter screen (AID 720653; active means well fitted curve in the direction sought with a large enough effect in the repeat runs; an effect the other way counts as inactive or inconclusive; further: on the % scale 0 is the no-effect control and ±100 the full control effect); settings: ARE-bla HepG2 viability, CellTiter-Glo ATP luminescence, 16 h; max response: stronger effect = lower value
How it was run: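 Cytotoxicity counter screen: intracellular ATP quantified by CellTiter-Glo luminescence in the same ARE-bla HepG2 plates, after 16 h compound exposure and a 2 h beta-lactamase substrate step.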

[14] = qHTS assay for cell viability of HEK293 cells (AID 743288); settings: ATP luminescence (CellTiter-Glo), 18 h; max response: stronger effect = lower value; further: on the % scale 0 is the no-effect control and ±100 the full control effect; nearly all actives have a fitted effect of over 50% in size
How it was run: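 Steps: plate 2,000 parental HEK293 cells per well; incubate ≥5 h, 37 C; add compounds in DMSO; incubate 18 h, 37 C; add CellTiter-Glo; wait 30 min at room temperature; read luminescence.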

[15] = qHTS assay for cell viability of the p53RE-bla HCT-116 cell line (AID 743292); further: nearly all actives have a fitted effect of over 55% in size; further: potency means the concentration at half of the fitted maximal effect
How it was run: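 CellSensor p53RE-bla HCT-116 cells, 4,000/well, preincubated 5 h at 37 C, then exposed to compounds in DMSO for 16 h at 37 C. Viability read as CellTiter-Glo luminescence (intracellular ATP) after 30 min at room temperature.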

[16] = biological target: Nuclear receptor subfamily 1 group I member 2 (Rattus norvegicus) (UniProt Q9R1A7); test: qHTS assay for small molecule activators of the rat pregnane X receptor (rPXR) signaling pathway (AID 651751; call rule not given here; further: 0% is about no effect); settings: rPXR reporter cells, luciferase (One-Glo), 24 h
[17] = qHTS assay for small molecule activators of the human pregnane X receptor (PXR) signaling pathway (AID 720659; call rule not given here; further: 0% is about no effect)
[18] = biological target: Thyroid hormone receptor beta (Homo sapiens) (UniProt P10828); test: qHTS assay for small molecule agonists of thyroid hormone receptor beta signaling (AID 588545; calls by dose curve;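 further: 0% = DMSO only and 100% = 10 nM T3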)
How it was run: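 TR-UAS-bla-GripTite HEK 293 cells in medium with 2% charcoal/dextran FBS, 0.1 mM NEAA and 1 mM sodium pyruvate were treated with titrated compounds for 18 hrs at 37 C. Beta-lactamase reporter was read with CCF4 dye (ex 405, em 460/530 nm); EC50 from Hill fits.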

[19] = qHTS assay for small molecule activators of the nuclear factor-kappa B (NF-kB) signaling pathway (AID 651749; active means well fitted activation curve with a large enough effect in the signal ratio; the % refers to the signal ratio; further: series mostly up to about 77 µM; % of control where 0% means no effect); settings: NF-kB-bla ME-180 cells, beta-lactamase FRET ratio, 16 h; activation: stronger effect = higher value
How it was run: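 FRET-based beta-lactamase detection in ME-180 cells reports NF-kB response-element-driven transcription following overnight (16 hr) compound treatment.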

[20] = qHTS assay for small molecule activators of the p53 signaling pathway (AID 651743; active means well fitted activation curve with a large enough effect in the signal ratio, not every such curve was filed as active; the % refers to the signal ratio; further: series mostly up to about 92 µM; % of control where 0% means no effect); settings: HCT-116 p53RE-bla, beta-lactamase FRET ratio, 16 h; activation: stronger effect = higher value
How it was run: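 A beta-lactamase reporter under p53 response element control, stably carried by HCT-116 cells, reported pathway activation. Test compounds were applied for 16 hours at 37 C, and fluorescence was measured 2 hours after adding the B/G FRET substrate.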

Nuclear receptor subfamily 1 group I member 2 (Rattus norvegicus), sequence (Q9R1A7 whole entry, looked up): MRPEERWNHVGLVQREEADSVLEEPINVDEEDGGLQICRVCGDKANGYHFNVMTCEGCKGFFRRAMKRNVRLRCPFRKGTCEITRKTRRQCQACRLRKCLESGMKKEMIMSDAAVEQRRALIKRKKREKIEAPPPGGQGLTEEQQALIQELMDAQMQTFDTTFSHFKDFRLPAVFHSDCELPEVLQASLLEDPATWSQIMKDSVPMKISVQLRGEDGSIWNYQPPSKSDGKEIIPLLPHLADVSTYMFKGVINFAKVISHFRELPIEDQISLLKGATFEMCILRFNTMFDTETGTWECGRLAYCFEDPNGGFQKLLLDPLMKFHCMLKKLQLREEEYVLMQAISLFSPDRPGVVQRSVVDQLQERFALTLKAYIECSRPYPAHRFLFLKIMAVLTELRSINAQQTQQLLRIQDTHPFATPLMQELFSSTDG
Thyroid hormone receptor beta (Homo sapiens), sequence (P10828 whole entry, looked up): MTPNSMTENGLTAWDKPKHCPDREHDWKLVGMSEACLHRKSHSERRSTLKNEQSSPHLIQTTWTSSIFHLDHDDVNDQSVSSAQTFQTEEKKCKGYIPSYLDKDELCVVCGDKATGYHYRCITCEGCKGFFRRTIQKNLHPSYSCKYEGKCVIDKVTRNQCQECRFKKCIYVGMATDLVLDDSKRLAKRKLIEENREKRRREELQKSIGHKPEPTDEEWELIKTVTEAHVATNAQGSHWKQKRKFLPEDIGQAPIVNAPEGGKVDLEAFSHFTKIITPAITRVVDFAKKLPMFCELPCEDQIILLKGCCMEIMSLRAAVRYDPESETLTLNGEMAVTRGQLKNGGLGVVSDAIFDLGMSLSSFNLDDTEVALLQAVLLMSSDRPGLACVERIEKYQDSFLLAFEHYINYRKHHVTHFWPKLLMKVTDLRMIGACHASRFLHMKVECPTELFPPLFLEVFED
Peroxisome proliferator-activated receptor delta (Homo sapiens), sequence (Q03181 whole entry, looked up): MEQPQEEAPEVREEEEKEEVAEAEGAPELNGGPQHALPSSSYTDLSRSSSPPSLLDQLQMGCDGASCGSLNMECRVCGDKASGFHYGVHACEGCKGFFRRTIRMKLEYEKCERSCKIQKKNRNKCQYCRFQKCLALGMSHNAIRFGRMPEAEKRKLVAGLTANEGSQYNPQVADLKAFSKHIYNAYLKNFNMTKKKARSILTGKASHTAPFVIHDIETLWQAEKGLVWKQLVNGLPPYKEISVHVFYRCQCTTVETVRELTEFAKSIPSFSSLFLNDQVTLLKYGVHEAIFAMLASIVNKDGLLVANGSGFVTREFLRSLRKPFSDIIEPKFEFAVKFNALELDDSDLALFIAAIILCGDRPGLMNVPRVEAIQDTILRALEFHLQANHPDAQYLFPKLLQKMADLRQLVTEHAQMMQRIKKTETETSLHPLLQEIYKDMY
Vitamin D3 receptor (Homo sapiens), sequence (P11473 whole entry, looked up): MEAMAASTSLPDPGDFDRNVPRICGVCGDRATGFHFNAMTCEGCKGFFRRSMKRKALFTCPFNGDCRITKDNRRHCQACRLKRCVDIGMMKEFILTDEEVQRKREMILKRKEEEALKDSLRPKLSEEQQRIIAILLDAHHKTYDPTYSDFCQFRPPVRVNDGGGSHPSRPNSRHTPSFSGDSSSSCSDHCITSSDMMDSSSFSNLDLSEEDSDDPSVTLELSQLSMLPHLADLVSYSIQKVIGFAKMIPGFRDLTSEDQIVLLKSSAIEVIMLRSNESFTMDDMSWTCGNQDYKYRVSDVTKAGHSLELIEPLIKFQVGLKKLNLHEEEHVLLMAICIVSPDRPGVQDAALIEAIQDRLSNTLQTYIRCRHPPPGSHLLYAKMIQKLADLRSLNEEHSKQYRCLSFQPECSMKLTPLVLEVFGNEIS
Glucocorticoid receptor (Homo sapiens), sequence (P04150 whole entry, looked up): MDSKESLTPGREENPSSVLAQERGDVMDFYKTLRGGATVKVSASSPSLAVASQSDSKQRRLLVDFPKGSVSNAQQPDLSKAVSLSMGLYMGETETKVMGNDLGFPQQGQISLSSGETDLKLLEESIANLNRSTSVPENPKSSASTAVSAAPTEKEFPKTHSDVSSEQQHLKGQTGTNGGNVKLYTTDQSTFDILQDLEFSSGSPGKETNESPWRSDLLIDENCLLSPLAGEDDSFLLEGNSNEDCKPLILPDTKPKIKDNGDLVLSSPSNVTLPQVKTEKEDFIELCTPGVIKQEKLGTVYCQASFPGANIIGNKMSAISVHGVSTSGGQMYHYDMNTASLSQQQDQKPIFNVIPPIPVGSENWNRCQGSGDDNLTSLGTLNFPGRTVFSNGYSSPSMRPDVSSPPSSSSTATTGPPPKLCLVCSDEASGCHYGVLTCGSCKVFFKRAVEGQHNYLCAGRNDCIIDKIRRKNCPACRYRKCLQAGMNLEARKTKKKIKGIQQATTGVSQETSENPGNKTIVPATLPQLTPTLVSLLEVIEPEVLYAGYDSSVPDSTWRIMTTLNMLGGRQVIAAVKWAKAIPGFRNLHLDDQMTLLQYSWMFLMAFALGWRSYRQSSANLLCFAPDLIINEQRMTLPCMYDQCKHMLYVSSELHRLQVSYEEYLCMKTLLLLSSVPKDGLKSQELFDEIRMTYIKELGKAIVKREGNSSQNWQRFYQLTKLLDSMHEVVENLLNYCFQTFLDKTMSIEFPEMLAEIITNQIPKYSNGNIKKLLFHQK
Retinoic acid receptor RXR-alpha (Homo sapiens), sequence (P19793 whole entry, looked up): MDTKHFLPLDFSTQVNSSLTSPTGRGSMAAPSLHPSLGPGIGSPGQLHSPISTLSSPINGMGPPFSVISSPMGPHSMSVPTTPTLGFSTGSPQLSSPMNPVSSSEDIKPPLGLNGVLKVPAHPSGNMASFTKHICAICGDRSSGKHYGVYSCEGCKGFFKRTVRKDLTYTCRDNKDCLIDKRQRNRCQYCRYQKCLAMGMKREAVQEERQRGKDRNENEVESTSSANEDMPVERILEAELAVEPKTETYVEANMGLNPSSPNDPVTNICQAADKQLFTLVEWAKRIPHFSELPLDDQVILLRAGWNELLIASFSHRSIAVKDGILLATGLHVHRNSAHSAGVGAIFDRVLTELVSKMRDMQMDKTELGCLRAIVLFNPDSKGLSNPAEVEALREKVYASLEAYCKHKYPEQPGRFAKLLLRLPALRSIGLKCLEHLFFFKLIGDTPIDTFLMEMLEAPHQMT
Peroxisome proliferator-activated receptor alpha (Homo sapiens), sequence (Q07869 whole entry, looked up): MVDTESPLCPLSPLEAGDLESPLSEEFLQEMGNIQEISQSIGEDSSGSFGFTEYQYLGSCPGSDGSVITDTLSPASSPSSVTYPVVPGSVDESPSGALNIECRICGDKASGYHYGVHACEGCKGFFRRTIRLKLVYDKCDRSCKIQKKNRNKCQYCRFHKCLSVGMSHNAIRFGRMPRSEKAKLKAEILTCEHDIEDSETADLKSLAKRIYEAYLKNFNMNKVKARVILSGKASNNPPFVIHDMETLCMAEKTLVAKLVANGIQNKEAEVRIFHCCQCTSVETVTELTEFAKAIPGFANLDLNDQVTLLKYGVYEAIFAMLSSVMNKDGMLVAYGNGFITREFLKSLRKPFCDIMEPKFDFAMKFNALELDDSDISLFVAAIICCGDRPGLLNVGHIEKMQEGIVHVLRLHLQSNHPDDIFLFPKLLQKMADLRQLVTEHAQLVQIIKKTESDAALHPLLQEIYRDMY

Which Potency [1] does the source give for `O=C(Cl)c1cccc(C(=O)Cl)c1` here?
The Potency was “inactive”.

And the max response [2]?
The max response was -11.7%.

What about the Potency [3] of the same compound?
Its Potency is “inactive”.

What about the Potency [4] of the same compound?
The Potency was “inactive”.

And the outcome [5]?
Its outcome is “inactive”.

What about the max response [6] of the same compound?
The max response was -7.46%.

And the Potency [7]?
The Potency was “inactive”.

And the max response [8]?
Its max response is -3.89%.

And the max response [9]?
The max response was -13.1% (inactive).

And the activation [10]?
Its activation is -0.235% (inactive).

What about the max response [11] of the same compound?
The max response was -0.213% (inactive).

And the Potency [12]?
The Potency was “inactive”.

What about the max response [13] of the same compound?
The max response was 5.28% (inactive).

What about the max response [14] of the same compound?
The max response was -6.55% (inactive).

What about the Potency [15] of the same compound?
The Potency was “inactive”.

And the max response [16]?
The max response was -0.886% (inactive).

What about the outcome [17] of the same compound?
The outcome was “inactive”.

What does the source list for `O=C1CCC(C2CCCCC2)CC1`?
Potency [1]: inactive; Potency [4]: inactive; outcome [5]: inactive; max response [6]: -15.9%; Potency [7]: inactive; Potency [18]: inactive; max response [8]: -11.9%; max response [9]: -6.4% (inactive); activation [19]: -1.09% (inactive); activation [10]: -0.377% (inactive); Potency [12]: inactive; max response [13]: -5.5% (inactive); max response [14]: -5.89% (inactive); Potency [15]: inactive; max response [16]: -0.198% (inactive); outcome [17]: inactive

For `COCCOCCOCCO`, which Potency [1] is on record?
The Potency was “inactive”.

What about the max response [2] of the same compound?
The max response was 7.14%.

And the Potency [3]?
The Potency was “inactive”.

And the outcome [5]?
Its outcome is “inactive”.

And the max response [6]?
The max response was -11.8%.

And the Potency [7]?
Its Potency is “inactive”.

What about the max response [8] of the same compound?
Its max response is -2.04%.

What about the max response [9] of the same compound?
Its max response is 3.15% (inactive).

What about the activation [20] of the same compound?
Its activation is 13.1% (inactive).

What about the activation [10] of the same compound?
Its activation is -0.0316% (inactive).

What about the max response [11] of the same compound?
Its max response is 0.508% (inactive).

What about the Potency [12] of the same compound?
Its Potency is “inactive”.

What about the max response [13] of the same compound?
Its max response is -1.82% (inactive).

What about the max response [14] of the same compound?
Its max response is -7% (inactive).

And the Potency [15]?
The Potency was “inactive”.

And the max response [16]?
Its max response is 1.8% (inactive).

And the outcome [17]?
The outcome was “inactive”.

Which results are given for `O=C(O)c1cc(O)c2ccccc2c1O`?
Potency [1]: 44.7 µM (active); Potency [18]: inactive; activation [20]: -4.76% (inactive); Potency [10]: 14.1 µM (active); max response [11]: -7.87% (inactive); Potency [15]: 39.8 µM (active); max response [16]: 5.84% (inactive)

Which Potency [1] does the source give for `CCCCCCC(O)CCCCCCCCCCC(=O)OC` (configuration not stated) here?
The Potency was “inactive”.

And the max response [2]?
Its max response is 18.1%.

What about the Potency [3] of the same compound?
Its Potency is “inactive”.

And the Potency [4]?
Its Potency is “inactive”.

What about the outcome [5] of the same compound?
Its outcome is “inactive”.

And the max response [6]?
Its max response is -11.4%.

And the Potency [7]?
Its Potency is “inactive”.

And the Potency [18]?
The Potency was “inactive”.

And the activation [20]?
The activation was 0.349% (inactive).

What about the activation [19] of the same compound?
The activation was -0.158% (inactive).

And the Potency [11]?
The Potency was 20 µM (active).

And the Potency [12]?
The Potency was “inactive”.

What about the max response [13] of the same compound?
Its max response is 9.9% (inactive).

What about the max response [14] of the same compound?
The max response was -0.436% (inactive).

What about the Potency [15] of the same compound?
Its Potency is “inactive”.

What about the max response [16] of the same compound?
Its max response is -2.07% (inactive).

And the outcome [17]?
Its outcome is “inactive”.

For `C=C(C)C(=O)OCCC[Si](Cl)(Cl)Cl`, which Potency [1] is on record?
Its Potency is “inactive”.

What about the max response [2] of the same compound?
Its max response is 8.96%.

And the Potency [3]?
Its Potency is “inactive”.

What about the Potency [4] of the same compound?
The Potency was “inactive”.

And the max response [6]?
Its max response is -12.2%.

And the Potency [7]?
The Potency was “inactive”.

What about the max response [8] of the same compound?
Its max response is -12.6%.

What about the max response [9] of the same compound?
Its max response is 9.64% (inactive).

What about the activation [20] of the same compound?
The activation was -1.03% (inactive).

And the activation [19]?
The activation was -0.259% (inactive).

And the activation [10]?
Its activation is -0.113% (inactive).

And the max response [11]?
The max response was 0.0328% (inactive).

And the Potency [12]?
Its Potency is “inactive”.

And the max response [13]?
Its max response is -17.2% (inactive).

And the max response [14]?
The max response was -10.2% (inactive).

And the Potency [15]?
Its Potency is “inactive”.

And the max response [16]?
The max response was 1.99% (inactive).

What about the outcome [17] of the same compound?
The outcome was “inactive”.

Source: PubChem BioAssay (NCATS)
